The campaign covered roughly 310,000 compounds. About 14,000 (4.5%) showed an effect of 50% or more. The effect is printed as a negative number. The entries come from a sample that favours strong results as a whole.
Target: human ether-à-go-go-related gene (hERG) potassium channel (human, UniProt Q12809)
Test: primary screen, population patch clamp on CHO cells stably expressing hERG; higher = less effect of the substance
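Also: peak tail current of the secondary pulse compared with the same well before compound.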

Sequence of human ether-à-go-go-related gene (hERG) potassium channel (Q12809 whole entry, looked up): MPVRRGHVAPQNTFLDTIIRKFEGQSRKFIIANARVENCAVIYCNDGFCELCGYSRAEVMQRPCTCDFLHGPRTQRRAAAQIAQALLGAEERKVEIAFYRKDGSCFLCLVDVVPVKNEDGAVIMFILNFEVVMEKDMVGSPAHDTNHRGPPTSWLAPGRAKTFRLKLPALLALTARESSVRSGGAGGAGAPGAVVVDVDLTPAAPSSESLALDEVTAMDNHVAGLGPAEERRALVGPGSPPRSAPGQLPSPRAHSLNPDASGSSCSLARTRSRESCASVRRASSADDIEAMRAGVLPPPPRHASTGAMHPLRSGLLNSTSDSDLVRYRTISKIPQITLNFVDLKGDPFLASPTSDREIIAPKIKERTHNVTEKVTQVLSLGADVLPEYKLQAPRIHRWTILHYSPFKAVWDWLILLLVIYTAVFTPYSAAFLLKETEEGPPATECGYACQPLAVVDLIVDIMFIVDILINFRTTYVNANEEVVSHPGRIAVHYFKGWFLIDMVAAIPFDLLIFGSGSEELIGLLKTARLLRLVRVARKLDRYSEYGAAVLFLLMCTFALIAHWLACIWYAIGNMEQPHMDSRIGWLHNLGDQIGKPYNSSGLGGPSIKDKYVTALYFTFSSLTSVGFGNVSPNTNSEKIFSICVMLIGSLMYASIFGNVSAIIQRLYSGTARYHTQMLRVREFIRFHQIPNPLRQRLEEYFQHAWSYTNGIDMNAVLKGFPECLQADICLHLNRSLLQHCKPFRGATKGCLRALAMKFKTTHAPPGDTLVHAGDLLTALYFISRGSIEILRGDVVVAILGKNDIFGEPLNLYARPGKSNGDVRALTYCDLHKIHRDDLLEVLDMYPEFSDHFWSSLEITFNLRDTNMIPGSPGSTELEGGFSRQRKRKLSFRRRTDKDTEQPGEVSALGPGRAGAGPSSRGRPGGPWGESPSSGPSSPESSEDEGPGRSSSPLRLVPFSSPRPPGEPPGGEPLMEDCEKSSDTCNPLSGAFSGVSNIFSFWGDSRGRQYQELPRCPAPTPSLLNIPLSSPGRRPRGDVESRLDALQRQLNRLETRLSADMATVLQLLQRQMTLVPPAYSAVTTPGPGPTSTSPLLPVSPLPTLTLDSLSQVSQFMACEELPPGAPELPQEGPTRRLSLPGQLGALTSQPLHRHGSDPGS

Going from `COc1ccc(CCC(=O)Nc2nc(C)c(C(=O)N(C)C)s2)cc1` to `CCOC(=O)NC(=O)CSc1ccc2ccccc2n1`, the “hERG current change (%, negative = inhibition) at 10uM” value rises from -2.23% to 14%.

Going from `CS(=O)(=O)c1ccc(N2CCOCC2)c(S(C)(=O)=O)c1` to `CC(C)(C)C(=O)Nc1ccc(S(=O)(=O)N2CCCC2)cc1`, the “hERG current change (%, negative = inhibition) at 10uM” value rises from -5.39% to 4.25%.

First: CC(C)CCN1CCN(C2CCN(c3ccc4c(c3)OCO4)CC2)CC1CCO (centres unmarked)
Second: CC(C)CCN1CCN(C2CCN(c3ccccc3)CC2)CC1CCO (centres unmarked)
The “hERG current change (%, negative = inhibition) at 10uM” value of the first is higher: -17.6% for the first, -60.9% for the second.

First: Cc1cc(F)ccc1N1CCC(N2CCN(C)C(CCO)C2)CC1 (centres unmarked)
Second: Cc1cc(F)ccc1N1CCC(N2CCN(C(C)C)C(CCO)C2)CC1 (centres unmarked)
The “hERG current change (%, negative = inhibition) at 10uM” value of the first is higher: 22.1% for the first, -24.7% for the second.

First: Cc1cc(F)ccc1N1CCC(N2CCN(CCC(C)C)C(CCO)C2)CC1 (centres unmarked)
Second: Cc1ccc(N2CCC(N3CCN(C)C(CCO)C3)CC2)cc1 (centres unmarked)
The “hERG current change (%, negative = inhibition) at 10uM” value of the first is lower: -63.5% for the first, 12.8% for the second.

Compared with `O=C(CN1CCOCC1)NCCc1ccccc1`, `O=C(NCCc1ccccc1)C1CCN(C2CCN(Cc3ccco3)CC2)CC1` is lower in “hERG current change (%, negative = inhibition) at 10uM” value: 16.4% for the first, -62.7% for the second.

Compared with `NS(=O)(=O)c1ccc(NN=C2CCN(Cc3ccccc3)CC2)c([N+](=O)[O-])c1`, `NS(=O)(=O)c1ccc(CCNC(=O)CNCCc2ccccc2)cc1` is higher in “hERG current change (%, negative = inhibition) at 10uM” value: -17.6% for the first, 16.2% for the second.

First: CCC1(C(=O)OC)NC(c2ccco2)C2C(=O)N(c3ccc(F)cc3)C(=O)C21 (centres unmarked)
Second: CC(=O)[C@@H]1[C@@H](C)N(Cc2ccccc2)C(=O)N[C@H]1c1cccc(C(F)(F)F)c1
The “hERG current change (%, negative = inhibition) at 10uM” value of the first is higher: 6.75% for the first, 5.55% for the second.

First: Cc1nc(-c2cccc(S(=O)(=O)N3CCC(C)CC3)c2)cs1
Second: CCOC(=O)C1CCN(S(=O)(=O)c2cccc(-c3csc(C)n3)c2)CC1
The “hERG current change (%, negative = inhibition) at 10uM” value of the first is higher: -13.4% for the first, -53.5% for the second.

First: CCOC(=O)C1CCN(S(=O)(=O)c2cccc(-c3cn4cc(C)ccc4n3)c2)CC1
Second: CCOC(=O)C1CCN(S(=O)(=O)c2cccc(-c3cn4cc(Cl)ccc4n3)c2)CC1
The “hERG current change (%, negative = inhibition) at 10uM” value of the first is higher: -3.7% for the first, -58% for the second.

First: Cc1nc(-c2cccc(S(=O)(=O)N3CCCCCC3)c2)cs1
Second: CCOC(=O)C1CCN(S(=O)(=O)c2cccc(-c3cn4ccccc4n3)c2)CC1
The “hERG current change (%, negative = inhibition) at 10uM” value of the first is higher: -23.2% for the first, -60.4% for the second.

Going from `CCOC(=O)C1CCN(S(=O)(=O)c2cccc(-c3cn4cccc(C)c4n3)c2)CC1` to `CCOC(=O)C1CCN(S(=O)(=O)c2cccc(-c3cn4cccnc4n3)c2)CC1`, the “hERG current change (%, negative = inhibition) at 10uM” value falls from -21.3% to -24.7%.

Going from `CC1CCN(S(=O)(=O)c2cccc(-c3cn4cc(Cl)ccc4n3)c2)CC1` to `O=C(NCc1cccs1)C1CCN(S(=O)(=O)c2cccc([N+](=O)[O-])c2)CC1`, the “hERG current change (%, negative = inhibition) at 10uM” value falls from -5.86% to -15.7%.

Going from `COc1ccccc1C(=O)NC(C)c1cccc2ccccc12` (centres unmarked) to `Cc1ccccc1C(=O)Oc1cccc(Nc2ncnc3ccccc23)c1`, the “hERG current change (%, negative = inhibition) at 10uM” value falls from 8.02% to -3.38%.

Going from `C=CCN(C(=O)c1ccc(Cl)cc1)c1ccccc1C(=O)NCC(=O)O` to `O=C(CCNC(=O)c1ccccc1Cl)NCCCSc1ccccc1`, the “hERG current change (%, negative = inhibition) at 10uM” value falls from 21.1% to -8.64%.

First: CCC(NC(=O)NCCCn1ccnc1)(C(F)(F)F)C(F)(F)F
Second: CCCNC(=O)Cc1ccsc1
The “hERG current change (%, negative = inhibition) at 10uM” value of the first is lower: 8.18% for the first, 9.93% for the second.

First: CC(C)c1ccc(N=c2c([N+](=O)[O-])nn(-c3ccc4c(c3)OCCO4)n2O)cc1
Second: Cc1ccc(C(=O)Nc2cc(C(C)C)c(O)c(C(C)C)c2)cc1
The “hERG current change (%, negative = inhibition) at 10uM” value of the first is higher: 1.98% for the first, -4.12% for the second.

First: COc1ccc(CSc2ccc(-c3nc4ccccn4c3NCc3ccccc3)cc2OC)cc1.O=C(O)C(F)(F)F
Second: COc1ccc(-c2cc(C(=O)N3CCCC3)c3ccccc3n2)cc1
The “hERG current change (%, negative = inhibition) at 10uM” value of the first is higher: 8.68% for the first, -2.31% for the second.

Compared with `C=CCn1c(SCCCCCC)nc(O)cc1=O`, `CCC(C)NC(=O)CN1C(=O)NC2(CCOc3ccccc32)C1=O` (centres unmarked) is lower in “hERG current change (%, negative = inhibition) at 10uM” value: -4% for the first, -9.56% for the second.

First: Cc1ccccc1/C=N\NC(=O)c1ccccc1-n1cccc1
Second: O=C(Nc1ccc2c(c1)CCC2)c1ccccc1
The “hERG current change (%, negative = inhibition) at 10uM” value of the first is higher: 18.5% for the first, 9.66% for the second.

Compared with `COc1cccc(C2C(=O)c3ccccc3C2=O)c1`, `CN(c1ccccc1)c1nc(N)c([N+](=O)[O-])c(NCc2ccccc2)n1` is higher in “hERG current change (%, negative = inhibition) at 10uM” value: 16.9% for the first, 17.6% for the second.

Going from `NS(=O)(=O)c1ccc(CCNC(=S)NC2CCCC2)cc1` to `NS(=O)(=O)c1ccc(CCNCC(=O)NC2CC2)cc1`, the “hERG current change (%, negative = inhibition) at 10uM” value falls from 11.2% to -64.1%.

Compared with `Br.Clc1ccc2nc(CN3CCCCC3)cn2c1`, `Cc1ccccc1CN1CCC(N2CCC(C(=O)NCC3CCCO3)CC2)CC1` (centres unmarked) is higher in “hERG current change (%, negative = inhibition) at 10uM” value: -32.7% for the first, -1.07% for the second.

First: Cc1cc2ccc3ccccc3c2cc1CN(C)C.Cl
Second: CN(C)Cc1c(O)ccc2ccccc12
The “hERG current change (%, negative = inhibition) at 10uM” value of the first is lower: -51.9% for the first, 0.0591% for the second.

First: CN(C)Cc1cc2ccccc2c2c1COC2
Second: Cc1ncoc1C(=O)N1CCc2c([nH]c3ccccc23)C1C(C)(C)C (centres unmarked)
The “hERG current change (%, negative = inhibition) at 10uM” value of the first is higher: -0.493% for the first, -65.3% for the second.

First: O=C(O)CCC(=O)N1N=C(c2ccc(Br)cc2)CC1c1ccc(Br)cc1 (centres unmarked)
Second: C/C(=N\NC(=O)CCc1ccc(S(=O)(=O)N2CCOCC2)cc1)c1ccc(Br)cc1
The “hERG current change (%, negative = inhibition) at 10uM” value of the first is higher: 20.6% for the first, 6.98% for the second.

Compared with `Cc1ccc(C)c(C(=O)Nc2nc3ccccc3[nH]2)c1`, `CCC(Sc1nnc(C)c(=O)[nH]1)C(=O)Nc1cccc2ccccc12` (centres unmarked) is lower in “hERG current change (%, negative = inhibition) at 10uM” value: 25.9% for the first, 10% for the second.

First: Cc1ccc(CN2CCC(N3CCC(C(=O)NCC4CCCO4)CC3)CC2)o1 (centres unmarked)
Second: O=C(NCC1CCCO1)C1CCN(C2CCN(Cc3ccco3)CC2)CC1 (centres unmarked)
The “hERG current change (%, negative = inhibition) at 10uM” value of the first is higher: -4.02% for the first, -51% for the second.

First: O=C(NCC1CCCO1)C1CCN(C2CCN(C3CCCCCC3)CC2)CC1 (centres unmarked)
Second: O=C(NCC1CCCO1)C1CCN(C2CCN(C(=O)CC3CCCC3)CC2)CC1 (centres unmarked)
The “hERG current change (%, negative = inhibition) at 10uM” value of the first is higher: 28.4% for the first, -10% for the second.

Going from `O=C(NCCc1ccccc1)C1CCN(Cc2ccccc2F)CC1.O=C(O)C(=O)O` to `O=C(NCCc1ccccc1)C1CCN(C2CCN(Cc3ccc(CO)o3)CC2)CC1`, the “hERG current change (%, negative = inhibition) at 10uM” value rises from 1.53% to 18.2%.

Compared with `CCOc1cccc(CN2CCC(N3CCC(C(=O)NCC4CCCO4)CC3)CC2)c1` (centres unmarked), `O=C(NCC1CCCO1)C1CCN(C2CCN(Cc3cccs3)CC2)CC1` (centres unmarked) is lower in “hERG current change (%, negative = inhibition) at 10uM” value: -10.5% for the first, -64.2% for the second.

Going from `O=C(NCC1CCCO1)C1CCN(C2CCN(CCCC3CCCC3)CC2)CC1` (centres unmarked) to `Cc1cc(C)c(CN2CCC(N3CCC(C(=O)NCC4CCCO4)CC3)CC2)cc1C` (centres unmarked), the “hERG current change (%, negative = inhibition) at 10uM” value rises from -58% to -24.4%.

Compared with `Cc1nnsc1C(=O)Nc1ccccc1`, `O=C(Nc1cccc(-n2cnnn2)c1)c1ccco1` is lower in “hERG current change (%, negative = inhibition) at 10uM” value: 18.2% for the first, -0.205% for the second.

First: O=C(N/N=C/c1ccc(F)cc1)c1cccc(NC(=O)c2ccc(F)cc2)c1
Second: O=C(c1cc(-c2ccc(F)cc2)nc2ccccc12)N1CCN(C2CCS(=O)(=O)C2)CC1 (centres unmarked)
The “hERG current change (%, negative = inhibition) at 10uM” value of the first is higher: -4.54% for the first, -69% for the second.

Compared with `COc1ccc(NC(=S)N2CCC(N(C)CCN3CCOCC3)CC2)cc1Cl`, `COc1ccc(C2CC(c3cccs3)=NN2C(=O)COC(=O)C2CCCCC2)cc1OC` (centres unmarked) is higher in “hERG current change (%, negative = inhibition) at 10uM” value: -26.8% for the first, -18.1% for the second.

First: CN(C)c1nc(N(C)C)nc(N(C#N)CCCl)n1
Second: COc1ccc(-c2noc(-c3ccoc3C)n2)cc1
The “hERG current change (%, negative = inhibition) at 10uM” value of the first is lower: 8.89% for the first, 39.5% for the second.

Going from `Cc1noc(N)c1C1(O)C(=O)Nc2c(Cl)cc(Cl)cc21` (centres unmarked) to `Cc1cccc(C2c3[nH]c4ccccc4c3CCN2C(=O)c2ocnc2C)n1` (centres unmarked), the “hERG current change (%, negative = inhibition) at 10uM” value falls from 0.32% to -10.5%.

First: CCOc1ccc(CCN2C(=O)c3ccc(C(=O)O)cc3C2=O)cc1OCC
Second: COc1ccc(CC(=O)Nc2cc(NC(=O)Cc3ccc(OC)c(OC)c3)cc(C(=O)O)c2)cc1OC
The “hERG current change (%, negative = inhibition) at 10uM” value of the first is lower: -3.15% for the first, 14.3% for the second.

Going from `CC(=O)c1c(N2CCN(C)CC2)nc(=S)n(-c2cc(C)ccc2C)c1C` to `Cc1ccc(-c2cc(C(=O)N3CCN(c4ncccn4)CC3)c3ccccc3n2)cc1`, the “hERG current change (%, negative = inhibition) at 10uM” value falls from 28.7% to -40.9%.

Going from `Cc1ccc(-c2cc(C(=O)N3CCN(C4CCS(=O)(=O)C4)CC3)c3ccccc3n2)cc1` (centres unmarked) to `O=C(c1cc(-c2ccccc2)nc2ccccc12)N1CCN(C2CCS(=O)(=O)C2)CC1` (centres unmarked), the “hERG current change (%, negative = inhibition) at 10uM” value rises from -60.7% to -25%.

Going from `O=C(NC1CCS(=O)(=O)C1)c1cc(-c2ccccc2)nc2ccccc12` (centres unmarked) to `O=C(CCCc1nc2ccccc2s1)NCc1cccnc1`, the “hERG current change (%, negative = inhibition) at 10uM” value falls from 13.6% to 0.483%.

Compared with `Fc1ccc(NC(=S)NCCc2ccccc2)c(F)c1F`, `C/C(=N\NC(=O)CN1CCN(S(=O)(=O)c2ccc(C)cc2)CC1)c1cccnc1` is lower in “hERG current change (%, negative = inhibition) at 10uM” value: -1.12% for the first, -46.9% for the second.

Going from `C/C(=N\NC(=O)CN1CCN(S(=O)(=O)c2ccc(C)cc2)CC1)c1ccncc1` to `C/C(=N/NC(=O)CN1CCN(S(=O)(=O)c2ccc(Br)cc2)CC1)c1ccncc1`, the “hERG current change (%, negative = inhibition) at 10uM” value falls from -77.1% to -80.3%.

Going from `C/C(=N\NC(=O)CN1CCN(S(=O)(=O)c2ccc(C)cc2)CC1)c1ccc(O)cc1` to `NC(=O)CN1CCN(S(=O)(=O)c2ccc(Br)cc2)CC1`, the “hERG current change (%, negative = inhibition) at 10uM” value rises from -6.97% to 22.4%.

`Cc1ncoc1C(=O)N1CCc2c([nH]c3ccccc23)C1C1CCCCC1` (centres unmarked) was tested, and the “hERG current change (%, negative = inhibition) at 10uM” value was 1.89%.
